For 15 compounds, composite z-score and z-score results are on record in PubChem BioAssay.

Assay [1] concerns XIP peptide (Xip251-270) binding. In words: XIP fragment 251-270 binding compounds – biochemical, small-molecule microarray, fluorescence 635/667 nm, 0.1 µg/mL protein, primary screen (AID 1182). The conditions noted are these: fluorescent protein binding, 635 nm, higher = more signal, called active from +8 up or from −8 down.
The subject of assay [2] is XIP peptide (Xip251-270). In words: compounds binding XIP fragment 251-270 – biochemical, small-molecule microarray, fluorescence 635/667 nm, 0.5 µg/mL protein, primary screen (AID 1183). The note with it: fluorescence 635 nm, higher = more signal.
Assay [3] in a line: blood-stage malaria parasite viability loss – strain 3D7, DAPI fluorescence, 100 nL, primary screen (AID 1184).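 Note: parasites grown inside human red blood cells in medium with human serum.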 The conditions noted are these: P. falciparum 3D7 growth, 3 d, higher = more signal.
Assay [4] has as its target Homeobox protein Hox-A13 (Mus musculus) (UniProt Q62424). In words: disruptors of Hoxa13 oligonucleotide interaction – biochemical, fluorescence polarization, labeled oligonucleotide, primary screen (AID 1185). The conditions noted are these: Hoxa13:DNA binding, 15 min, higher = more signal, called active from +8 up or from −8 down. On the technique in general: In fluorescence polarisation assays a small probe gives low polarisation when free and higher when bound to something large.

Assay [5] can be described thus: blockers of DNA damage checkpoint Chk1 activation – imaging, HeLa, hydroxyurea, phospho-Chk1 antibody, percent positive cells, primary screen (AID 1186). The note with it: hydroxyurea-induced phospho-Chk1 immunofluorescence imaging, higher = more signal.
A short description of assay [6]: blockers of DNA damage checkpoint Chk1 activation – imaging, HeLa, hydroxyurea, phospho-Chk1 nuclear intensity, primary screen (AID 1187). The note with it: hydroxyurea-induced phospho-Chk1 immunofluorescence imaging, higher = more signal.

Activity calls are given as the source filed them. Unless noted, the rule behind the calls is not given here.

Sequence of Homeobox protein Hox-A13 (Mus musculus) (Q62424 whole entry, looked up): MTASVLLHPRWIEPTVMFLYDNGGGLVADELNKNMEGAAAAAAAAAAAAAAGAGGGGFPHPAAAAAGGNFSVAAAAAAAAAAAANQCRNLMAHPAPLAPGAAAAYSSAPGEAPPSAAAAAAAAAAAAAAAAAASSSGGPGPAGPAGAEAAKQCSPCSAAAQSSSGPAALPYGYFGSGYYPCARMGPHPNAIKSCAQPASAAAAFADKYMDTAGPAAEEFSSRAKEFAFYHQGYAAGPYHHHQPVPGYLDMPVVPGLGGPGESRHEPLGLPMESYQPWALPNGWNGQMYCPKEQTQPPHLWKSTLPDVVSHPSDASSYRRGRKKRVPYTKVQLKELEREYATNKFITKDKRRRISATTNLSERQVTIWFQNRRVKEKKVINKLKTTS

On to `C=C(CCCC)C(=O)CC[C@H](OC(=O)c1cccnc1)c1ccc(CO)o1`, for which the composite z-score in assay [1] is 0.437 (inactive); in assay [2] it was 0.769. The z-score in assay [3] was -0.198; in assay [4], -5.27 (inactive); in assay [5], 0.242 (inactive); in assay [6] it was 0.136 (inactive).

`O=C1C2C=CC(C(O)C(c3ccccc3)c3ccccc3)N(Nc3ccccc3)C2C(=O)N1c1ccccc1` (stereo not given): the composite z-score in assay [1] was 2.35 (inactive); in assay [2], 0.722. Moreover, the z-score is -0.28 in assay [3], -1.33 (inactive) in assay [4], -0.571 (inactive) in assay [5] and -0.706 (inactive) in assay [6].

With `CCCC=C(CCC)[C@@H](NS(=O)(=O)c1ccc(Cl)cc1)c1ccccc1`, the composite z-score in assay [1] is -0.641 (inactive); in assay [2], 0.36. Besides, the z-score in assay [3] is -1.11; in assay [4], -1.87 (inactive); in assay [5] it was 0.081 (inactive); in assay [6] it was 0.268 (inactive).

As for `COCCOC(=O)N1C(=O)[C@@]2(c3cc(C#CC4(O)CCCCCC4)ccc31)[C@H](C(=O)N1CCc3cc(OC)c(OC)cc3C1)[C@H]1C(=O)O[C@H](c3ccccc3)[C@H](c3ccccc3)N1[C@@H]2c1ccc(O)cc1`, the composite z-score in assay [1] is 0.424 (inactive); in assay [2], 0.762. Besides, the z-score in assay [3] was -1.72; in assay [4], -0.363 (inactive); in assay [5] it was 0.25 (inactive); in assay [6], 0.81 (inactive).

As for `CN(C)CCCCNC(=O)[C@H]1C[C@H]2C(=O)N[C@@H](Cc3ccccc3)C(=O)N2[C@H]1c1cccc(OCCO)c1`, the composite z-score was -0.0743 (inactive) in assay [1] and -0.0022 in assay [2]. For the same compound, the z-score is -0.0613 in assay [3], -3.06 (inactive) in assay [4], -0.826 (inactive) in assay [5] and -0.851 (inactive) in assay [6].

`COc1ccc(C(O)C2C=CC3C(=O)N(C)C(=O)C3N2Nc2ccc([N+](=O)[O-])cc2[N+](=O)[O-])cc1OCc1ccccc1` (stereo not given): the figures for the composite z-score in assay [1] and in assay [2] were -0.237 (inactive) and 0.753, respectively. The z-score in assay [3] was 0.664; in assay [4], -2.98 (inactive); in assay [5], 0.47 (inactive); in assay [6], 0.219 (inactive).

Turning to `C=C(COC)C(=O)CC[C@@H](OC(=O)c1cccnc1)c1cccc(OCCO)c1`, the composite z-score in assay [1] is -0.209 (inactive); in assay [2] it was 0.617. Besides, the z-score in assay [3] is -2.53; in assay [4], -4.51 (inactive); in assay [5] it was -0.494 (inactive); in assay [6], 2.22 (inactive).

With `COC(=O)[C@@]1(CCS(=O)(=O)c2ccccc2)N=C(c2ccc(OCCCO)cc2)O[C@H]1c1ccccc1N=[N+]=[N-]`, the composite z-score is 1.61 (inactive) in assay [1] and 0.79 in assay [2]. The z-score was -1.98 in assay [3], -3.19 (inactive) in assay [4], -0.305 (inactive) in assay [5] and -0.0592 (inactive) in assay [6].

`COc1ccc([Si](C)(C)[C@H]2[C@H](CCO)O[C@@]3(C(=O)N(Cc4ccc(N5CCOC5=O)cc4)c4ccccc43)[C@@H]2C)cc1`: the composite z-score in assay [1] is 0.782 (inactive); in assay [2], 0.666. Also, the z-score in assay [3] was -2.76; in assay [4] it was -2.76 (inactive); in assay [5], -0.73 (inactive); in assay [6], -0.713 (inactive).

Consider `COCCCNC(=O)[C@@H]1c2ccccc2C(=O)N(C2CCCCC2)[C@H]1c1ccc(CO)cc1`, for which the composite z-score in assay [1] was -0.209 (inactive); in assay [2] it was 0.339. The z-score in assay [3] was -1.76; in assay [4], -0.837 (inactive); in assay [5], 0.226 (inactive); in assay [6], -0.182 (inactive).

Take `COc1ccc(CC[C@H](O)c2cccc(OCC(=O)OC(C)(C)C)c2)cc1`: the composite z-score is 0.809 (inactive) in assay [1] and 0.662 in assay [2]. The z-score in assay [3] was -1.03; in assay [4] it was -5.52 (inactive); in assay [5], -0.0884 (inactive); in assay [6] it was 0.27 (inactive).

For `N#Cc1ccc(C(O)C2C=CC3C(=O)NC(=O)C3N2Nc2ccccn2)cc1` (stereo not given), the composite z-score is -0.108 (inactive) in assay [1] and 0.669 in assay [2]. The z-score in assay [3] was -0.557; in assay [4] it was -1.11 (inactive); in assay [5], -0.0275 (inactive); in assay [6], 0.114 (inactive).

Take `C=C(CC1([C@@H](NP(=O)(c2ccccc2)c2ccccc2)[C@H]2C[C@@H]2CCN(C(=O)OCC)S(=O)(=O)c2ccc(C)cc2)CC1)c1ccccc1`: the composite z-score is 0.43 (inactive) in assay [1] and 0.666 in assay [2]. The z-score in assay [3] is -1.75; in assay [4], -2.18 (inactive); in assay [5] it was -0.215 (inactive); in assay [6], -0.0171 (inactive).

Regarding `CN(C)C(=O)[C@@]1(CCS(=O)(=O)c2ccccc2)N=C(c2ccc(OCCCO)cc2)O[C@H]1c1ccccc1N=[N+]=[N-]`, the composite z-score in assay [1] was 0.266 (inactive); in assay [2] it was 0.723. In addition, the z-score in assay [3] was -2.56; in assay [4], -5.61 (inactive); in assay [5], -0.268 (inactive); in assay [6] it was -0.701 (inactive).

Regarding `CC(C)CNC(=O)[C@@]1(C)c2ccccc2C(=O)N(Cc2cc(F)cc(C(F)(F)F)c2)[C@H]1c1ccc(CO)cc1`, the composite z-score was 2.74 (inactive) in assay [1] and 0.467 in assay [2]. For the same compound, the z-score was -0.586 in assay [3], -3.51 (inactive) in assay [4], -0.143 (inactive) in assay [5] and 0.0394 (inactive) in assay [6].
